Compounds with a hit are over-represented: about 3.5% of the library has one in this group of screens.
GPR151 ag: activators of human GPR151, primary screen, cell-based, PathHunter beta-arrestin, luminescence | 650,000 compounds, 1% hits | G-protein coupled receptor 151 (Homo sapiens), Q8TDV0 | activation, % at 11.2 µM | PathHunter beta-arrestin GPR151 cells; in the data active = activation above about 4.9%;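 note: 0% = median of compound wells and 100% = cells with positive control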
MITF inh: MITF inhibitors, primary screen, biochemical, AlphaScreen, human; Microphthalmia-associated transcription factor (Homo sapiens), O75030; AID 1259374, 2018; AlphaScreen MITF homodimerization, bead proximity signal; inhibition, % at 2.6 µM; 650,000 compounds, 0.91% hits; in the data active = inhibition above about 50%;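 note: 0% = vehicle wells with protein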
Target sequence (O75030 whole entry, looked up): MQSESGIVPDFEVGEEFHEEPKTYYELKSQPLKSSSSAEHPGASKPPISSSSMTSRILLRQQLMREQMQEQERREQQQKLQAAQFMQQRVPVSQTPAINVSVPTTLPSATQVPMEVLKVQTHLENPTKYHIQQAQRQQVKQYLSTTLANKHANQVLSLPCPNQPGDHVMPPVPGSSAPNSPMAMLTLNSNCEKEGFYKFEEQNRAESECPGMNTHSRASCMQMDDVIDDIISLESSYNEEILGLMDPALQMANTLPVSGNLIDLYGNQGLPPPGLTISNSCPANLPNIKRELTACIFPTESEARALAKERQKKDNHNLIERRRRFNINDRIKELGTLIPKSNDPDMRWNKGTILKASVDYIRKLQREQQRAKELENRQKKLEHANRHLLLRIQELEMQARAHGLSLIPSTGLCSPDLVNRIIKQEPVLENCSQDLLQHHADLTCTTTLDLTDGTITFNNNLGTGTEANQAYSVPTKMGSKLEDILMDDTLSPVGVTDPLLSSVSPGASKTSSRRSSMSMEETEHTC
FBW7 act: FBW7 E3 ligase activators, primary screen, biochemical, AlphaScreen, human | F-box/WD repeat-containing protein 7 (Homo sapiens), Q969H0 | AlphaScreen FBW7–phospho-cyclin E peptide binding, activator screen | normalized activity (activation), % at 26.1 µM | 650,000 compounds, 0.13% hits | AID 1259310, 2017; in the data active = normalized activity above about 1.9%;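 note: purified mutant Fbw7 with reduced substrate affinity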
TEAD-YAP inh: TEAD-YAP interaction inhibition, primary screen, TEAD-YAP interaction inhibitor project, luminescence, HEK-TIYL cells; inhibition, % at 9.12 µM; 640,000 compounds, 1.4% hits; AID 1259422, 2018; TEAD-Gal4/YAP UAS-luciferase luminescence; in the data active = inhibition above about 32%;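 note: 0% = median of test compound wells and 100% = reference inhibitor wells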
MITF inh conf: MITF inhibitors, retest of hits, confirmation, biochemical, AlphaScreen, triplicate | AlphaScreen MITF homodimerization, biotin/His-MITF beads | shares compounds with MITF inh | 4,700 compounds, 16% hits | inhibition, % at 2.6 µM;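 active = inhibition above a cutoff derived from the DMSO control wells, cut at about 28% in these data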;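 note: 0% = MITF dimer wells with DMSO only; inhibitors lower the bead chemiluminescence by keeping MITF from dimerizing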
AlphaScreen DR: AlphaScreen optical interference compounds, dose response, counter-screen, biochemical, HTS | shares compounds with MITF inh | AlphaScreen optical interference counterscreen, cell-free | IC50, µM | 480 compounds, 6% hits | AID 1259373, 2018; call rule not given here
AS interf ctr: AlphaScreen optical interference compounds, counter-screen for MITF inhibitor project, biochemical, triplicate; shares compounds with MITF inh; LysRS AlphaScreen counterscreen, signal interference; inhibition, % at 2.6 µM; 4,700 compounds, 7.6% hits;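 active = inhibition above a cutoff derived from the DMSO control wells, cut at about 30% in these data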
* hit, by the source's call; / = no result given.

SMILES	GPR151 ag	MITF inh	FBW7 act	TEAD-YAP inh	MITF inh conf	AS interf ctr	others
CN(Cc1cn(C)nc1-c1ccc2c(c1)OCCO2)CC1COCCO1 (stereo unspecified)	0	-5	0	-5	/	/
Cc1ccc(NC(=O)COC(=O)c2cc[n+]([O-])cc2)cc1C	3	77*	0	-18	-5	-7
COc1ccccc1OCCOCCN1CC(C)OC(C)C1 (stereo unspecified)	-1	27	1	-7	/	/
COc1ccc(NC(=O)C(C)N(c2cc(C)cc(C)c2)S(C)(=O)=O)cc1OC (stereo unspecified)	-2	10	0	-2	/	/
O=S(=O)(c1ccc(F)cc1)N1CCN(Cc2cccc3ccccc23)CC1	0	82*	1	-16	10	9
COc1cc(CN2CCN(Cc3ccccc3C)CC2)cc(OC)c1	-1	80*	0	-3	2	10
O=C(NNC(=S)Nc1cccc([N+](=O)[O-])c1)c1ccccn1	-1	115*	-2	-12	116*	100*
Cc1cc(C)c(C#N)c(SC/C=C/CSc2nc(C)cc(C)c2C#N)n1	-1	-19	0	-8	/	/
CSc1ccc(CN2CCN(Cc3cccc4ccccc34)CC2)cc1	1	74*	0	-8	14	20
N#Cc1ccccc1NC(=O)c1cc(Br)ccc1Cl	-1	16	0	-2	/	/
COc1ccc(CN2CCN(Cc3cccc(F)c3)CC2)c(OC)c1	-2	85*	1	-2	4	14
O=C(NCCN1CCN(C(=O)c2ccccc2F)CC1)C(=O)Nc1ccc(F)cc1	1	8	0	-6	/	/
O=C(c1ccccc1[N+](=O)[O-])N1CC2C3C=CC(C3)C2C1 (stereo unspecified)	0	-2	0	5	/	/
CC(O)CCc1nc2ccc(N)cc2[nH]1 (stereo unspecified)	0	6	0	-11	/	/
COc1ccc(CN2CCN(Cc3ccc(C(F)(F)F)cc3)CC2)cc1	1	86*	0	7	6	14
CN1CCN(Cc2cn(-c3ccccc3)nc2-c2ccc3c(c2)OCCO3)CC1	0	77*	0	-4	9	12
c1cncc(CN2CCN(Cc3ccco3)CC2)c1	1	75*	0	2	9	-1
COc1cccc(C2=N/C(=C/c3ccccc3OC)C(=O)N2c2ccc(OC)c(OC)c2)c1	-1	-8	0	-6	/	/
COc1cc(OC)c(NC(=O)COc2cc(=O)n3ccccc3n2)cc1Cl	0	3	0	-9	/	/
N#Cc1ccccc1OCC(=O)N/N=C/c1ccc(O)c([N+](=O)[O-])c1	1	-6	0	-14	/	/
CC(=O)Nc1ccc(-c2cn3c4c(sc3n2)CCCC4)cc1	0	-1	0	-36	/	/
O=C(Nc1nc2c(s1)CCC2C(=O)NCCCc1ccccc1)c1ccc(F)cc1 (stereo unspecified)	0	80*	0	-10	4	19
CC(C)(C)C(=O)N1CCC(c2nc3c(nnn3Cc3ccccc3)c(=O)[nH]2)CC1	-1	71*	0	4	9	11
CN(C)S(=O)(=O)Nc1ccc(N2CCC(NCCc3cccs3)CC2)cc1	0	63*	0	6	11	14
C/C(CC(=O)Nc1cc(Cl)ccc1Cl)=N\NC(=O)CC#N	4	1	0	5	/	/
SMILES	GPR151 ag	MITF inh	FBW7 act	TEAD-YAP inh	MITF inh conf	AS interf ctr	others
CC1Cc2ccccc2N1C(=O)CSc1nnc(CSc2ncccn2)n1C (stereo unspecified)	0	-8	0	9	/	/
Cc1sc(NC(=O)c2ccco2)c(C(c2cccnc2)N2CCOCC2)c1C (stereo unspecified)	-1	12	0	29	/	/
c1ccc2sc(Nc3nc4ccccc4s3)nc2c1	0	-12	0	-67	/	/
O=S1(=O)CC(OS(=O)(=O)c2ccccc2)C(OS(=O)(=O)c2ccccc2)C1 (stereo unspecified)	1	71*	0	2	-5	-6
COc1ccc(CC(=O)N2CCN(c3cccc(C)c3C)CC2)cc1	1	18	0	16	/	/
CCCN1C(=O)c2ccc(C(=O)Nc3ccccc3I)cc2C1=O	-2	7	0	7	/	/
O=C(c1ccncc1)N1CCN(Cc2cccc(Cl)c2)CC1	-1	73*	0	-1	9	17
CC1=CC(C)(C)NC(=S)N1c1cc(Cl)cc(Cl)c1	-1	58*	0	-4	10	18
CC(C)NC(=S)NC(=O)c1cccs1	0	5	0	-14	/	/
Cc1ccn2cc(C(=O)Nc3cccc(F)c3)nc2c1	-5	22	0	58*	/	/
O=C(c1cn(-c2ccccc2)nc1-c1ccc2c(c1)OCCO2)N1CCOCC1	0	58*	0	-5	1	14
Cc1csc(-c2cc3ccccc3oc2=O)n1	-7	67*	0	-25	13	10
O=C(O)/C=C/c1ccc([N+](=O)[O-])o1	-1	60*	0	4	64*	7	AlphaScreen DR=>11
O=S(=O)(c1ccc2ccccc2c1)N1CCN(Cc2ccncc2)CC1	1	79*	0	1	11	0
CCOc1ccccc1OCCN1CC(C)CC(C)C1 (stereo unspecified)	0	78*	0	-11	18	12
CC(=O)c1ccc(OCC(O)CN(C)CCC#N)cc1 (stereo unspecified)	1	66*	0	-3	4	4
Clc1cc(Br)ccc1OCCOCCN1CCNCC1	-1	54*	0	2	-8	-3
COc1ccc(-c2cc3ccccc3n2CC(O)CNCCO)cc1 (stereo unspecified)	-1	53*	0	11	3	-2
O=C(CN1CCCC1)Nc1c2c(nc3c1CCC3)CCC2	0	76*	0	0	2	-5
C/C(=N\NC(=O)c1nnn(-c2nonc2N)c1CN1CCOCC1)c1ccc([N+](=O)[O-])o1	0	4	0	16	/	/
COc1ccc(C(=O)NCCCN2CCN(c3ccccc3)CC2)cc1OC	-1	10	0	0	/	/
COC(=O)Cn1c(C)c(CN2CCc3c(nc(C)[nH]c3=O)C2)c2ccccc21	0	11	0	1	/	/
O=C(CCC(=O)NC1CC1)NNc1nc2ccccc2c2nc(-c3ccccc3)nn12	-1	3	0	4	/	/
COc1cc(CN2CCN(C(=O)c3cc(OC)c(OC)c(OC)c3)CC2)cc(OC)c1	-1	55*	0	4	4	12
COc1ccc(CN2CCN(Cc3ccncc3)CC2)cc1OCc1ccccc1	1	63*	0	1	-6	-1
COc1ccc(C(CNCC(O)COCC2=CCC3CC2C3(C)C)N(C)C)cc1 (stereo unspecified)	-3	73*	0	4	26	31*
Cc1ccc(C(C)C)n1C(=O)OC(C)(C)C	0	-9	0	/	/	/
